Article PMC4336329 (PLoS ONE, 2015)
The whole screen tested about 310,000 compounds, of which about 14,000 (4.5%) showed an effect of 50% or more. Effects have a minus sign here. What follows is part of a selection rich in strong results, with near analogues and random picks from the rest.

These compounds were tested against human ether-à-go-go-related gene (hERG) potassium channel (human, UniProt Q12809) (assay: primary screen, population patch clamp on CHO cells stably expressing hERG; higher = less effect of the substance).
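Further: peak tail current of the secondary pulse compared with the same well before compound.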

human ether-à-go-go-related gene (hERG) potassium channel, sequence (Q12809 whole entry, looked up): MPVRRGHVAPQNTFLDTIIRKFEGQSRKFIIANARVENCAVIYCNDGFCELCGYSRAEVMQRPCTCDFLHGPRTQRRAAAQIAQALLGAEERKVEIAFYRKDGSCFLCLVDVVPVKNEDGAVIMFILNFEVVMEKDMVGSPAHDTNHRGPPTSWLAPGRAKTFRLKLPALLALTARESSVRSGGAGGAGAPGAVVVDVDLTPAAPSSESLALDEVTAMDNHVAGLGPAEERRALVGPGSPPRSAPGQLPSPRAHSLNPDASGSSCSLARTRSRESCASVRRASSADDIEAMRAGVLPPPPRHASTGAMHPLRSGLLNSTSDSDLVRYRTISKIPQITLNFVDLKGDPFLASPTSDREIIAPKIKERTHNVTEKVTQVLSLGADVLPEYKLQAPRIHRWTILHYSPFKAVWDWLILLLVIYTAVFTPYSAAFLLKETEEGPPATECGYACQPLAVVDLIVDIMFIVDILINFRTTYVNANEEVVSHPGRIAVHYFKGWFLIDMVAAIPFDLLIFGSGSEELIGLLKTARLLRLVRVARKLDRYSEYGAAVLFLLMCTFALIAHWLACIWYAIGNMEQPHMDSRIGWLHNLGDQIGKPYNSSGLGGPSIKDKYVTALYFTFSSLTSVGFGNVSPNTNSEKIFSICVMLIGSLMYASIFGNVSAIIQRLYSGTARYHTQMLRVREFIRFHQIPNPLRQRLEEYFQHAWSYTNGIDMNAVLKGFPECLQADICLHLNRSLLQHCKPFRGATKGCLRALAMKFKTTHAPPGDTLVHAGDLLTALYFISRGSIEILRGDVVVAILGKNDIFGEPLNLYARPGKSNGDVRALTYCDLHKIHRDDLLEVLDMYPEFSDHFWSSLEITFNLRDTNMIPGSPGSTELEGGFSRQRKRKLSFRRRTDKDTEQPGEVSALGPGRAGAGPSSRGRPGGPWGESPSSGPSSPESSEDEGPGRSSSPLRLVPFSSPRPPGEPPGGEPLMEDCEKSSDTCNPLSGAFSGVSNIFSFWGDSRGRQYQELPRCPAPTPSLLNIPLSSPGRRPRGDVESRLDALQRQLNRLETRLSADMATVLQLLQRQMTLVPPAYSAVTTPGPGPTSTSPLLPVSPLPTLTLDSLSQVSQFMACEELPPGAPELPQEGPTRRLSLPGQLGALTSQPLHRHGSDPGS

| Structure (SMILES) | hERG current change (%, negative = inhibition) at 10uM |
| --- | --- |
| CC(=O)N1Cc2ccccc2CC1C(=O)O (stereo not drawn) | -7.43% |
| O=C(NCCCN1CCCCCC1)c1cc2c(=O)oc3ccccc3c2s1 | -60.5% |
| CCN(CC)S(=O)(=O)c1ccc(NC(=O)C2CCCO2)cc1 (stereo not drawn) | 6.96% |
| CCOc1ccc(NS(=O)(=O)c2ccc(C(=O)NCC3(N4CCCCC4)CCCCC3)cc2)cc1 | -11% |
| CSc1nnc([C@@H](N)Cc2c[nH]c3ccccc23)o1.Cl | 30.1% |
| CCCCCCCC1=CC2=CC(=O)C(C)(OC(C)=O)C(=O)C2=CN1CCc1ccccc1 (stereo not drawn) | -62.3% |
| CC(CNC(=O)C(C)C)NC(=O)C(C)C (stereo not drawn) | 7.92% |
| CCCn1c2ccc(F)cc2c2nnc(SCCN3CCCCC3)nc21 | -64.2% |
| Fc1ccc(-c2n[nH]c(=S)n2Cc2ccccc2)cc1 | 7.48% |
| N=c1oc2ccc(Br)cc2cc1C(=O)NCc1ccc(F)cc1 | 5.37% |
| COc1ccc(S(=O)(=O)NCc2ccco2)cc1-c1nnc2c3ccccc3c(C)nn12 | -50.3% |
| CCCCCCNC(=O)C(C(=O)OCC)C1CCCCC1 (stereo not drawn) | -4.59% |
| Cc1ccccc1-n1nnnc1SCc1cc(=O)n2ccsc2n1 | -25.6% |
| CCOc1ccc(CCNC(=O)Cn2cccc2C(=O)c2ccccc2)cc1OCC | -2.85% |
| COc1ccc(C)cc1C(=O)CCC(=O)NCCc1ccc(S(N)(=O)=O)cc1 | 19.6% |
| Cc1cccc(C)c1-n1nnnc1C1(Nc2ccccc2)CCCCC1 | -4.36% |
| CCOC(=O)N1CCN(C(=O)C2CCN(c3nnc(-n4cccc4)s3)CC2)CC1 | -57.1% |
| O=C(CN(Cc1ccc(F)cc1)C(=O)c1ccco1)NCc1ccc(F)cc1 | -40.9% |
| COc1ccc(-c2ccc(=O)n(Cc3cccc([N+](=O)[O-])c3)n2)cc1 | -21.2% |
| CCC(=O)N1COC[C@@H]1Cc1ccccc1 | 25.4% |
| O=C(OCc1cc(=O)oc2cc(O)ccc12)c1cc(S(=O)(=O)N2CCOCC2)ccc1F | 5.32% |
| CSc1cccc(NC(=S)N2CCC(c3ccccc3)C2)c1 (stereo not drawn) | 7.54% |

| Structure (SMILES) | hERG current change (%, negative = inhibition) at 10uM |
| --- | --- |
| COc1ccc(Cl)cc1C(=O)NCCCN1CCOCC1 | 9.16% |
| CCN(CC)C1CCN(C(=O)c2ccc(OC3CCN(CCc4ccccc4)CC3)cc2)C1 (stereo not drawn) | 2.06% |
| CN(C)c1ccc(/C=N/NC(=O)CCCO)cc1 | 24.4% |
| N#CCSc1nnc(-c2ccccc2O)n1CCc1ccccc1 | -10.7% |
| COc1ccc(C2CC(=O)C(C=NCCN3CCN(C(C)=O)CC3)=C(O)C2)cc1 (stereo not drawn) | -1.68% |
| O=C(OCCCc1cc2ccccc2c(=O)o1)c1ccc(F)cc1 | -37.9% |
| O=C(c1ccc(Cl)c(S(=O)(=O)N2CCCCCC2)c1)N1CCCCC1 | -20.7% |
| CCN(CC)C(=O)c1ccc(S(=O)(=O)NCc2cccnc2)cc1 | 13.9% |
| O=C(CCS(=O)(=O)c1cccc2nonc12)N1CCN(c2ccc(F)cc2)CC1 | -60.8% |
| O=C(c1cc(=O)c2ccccc2o1)N1CCN(c2ccccc2)CC1 | 1.71% |
| O=C1CCN(Cc2ccccc2)CCN1[C@H](CSc1ccccc1)c1ccccc1 | -44.7% |
| S=C(N/N=C/c1ccc2ncccc2c1)Nc1ccccc1 | 63.6% |
| CN(CC(=O)Nc1ccccc1Cl)C(=O)c1cc(C2CC2)nn1-c1ccccc1 | -18.1% |
| COc1ccc(C(=O)N/N=C/c2ccc(OC)c(CN3CCc4cc(OC)c(OC)cc4C3C)c2)cc1 (stereo not drawn) | -76% |
| Cc1cccc(OC(=O)Cn2c(C(F)(F)F)nc3ccccc32)c1 | 17.6% |
| COc1cccc(CN2CCCC(C(=O)N3CCCCC3)C2)c1.O=C(O)C(=O)O (stereo not drawn) | 5.13% |
| O=S(=O)(c1ccc2c(c1)OCCO2)N1CCC(c2nc3ccccc3[nH]2)CC1 | 3.43% |
| O=c1[nH]c(SCc2cccc(Cl)c2)nc2[nH]ncc12 | 12.6% |
| COC1=CC(=O)C(O)=C(CCCCCCC/C=C/CCCCCCCC2=C(O)C(=O)C=C(OC)C2=O)C1=O | -3% |
| COCCCn1c(SCC(=O)NC2CCCCC2)nnc1-c1ccncc1 | 19.8% |
| O=C(O)CCCCCCCCc1cn(Cc2ccc(C(=O)c3ccccc3)cc2)nn1 | 19.5% |
| Cc1ccn2c(Nc3ccc4c(c3)OCO4)c(-c3ccccn3)nc2c1 | -67.4% |

| Structure (SMILES) | hERG current change (%, negative = inhibition) at 10uM |
| --- | --- |
| CC1CN(CC(=O)Nc2ccc(S(N)(=O)=O)cc2)CC(C)O1 (stereo not drawn) | -52% |
| Cc1ccc(CN2Cc3cccc4c3[C@@H](CC2=O)[C@H](O)[C@H](O)C4)cc1 | 19.6% |
| Cc1ccc(S(=O)(=O)N(CC(=O)N2CCOCC2)C2CCCCC2)cc1 | -23.3% |
| Cc1ccc(-c2c[n+]3c(n2-c2ccccc2)SCC3)cc1.[Br-] | -35.8% |
| Cc1ccc(Nc2nnc(-c3ccc4c(c3)OCO4)o2)c(C)c1 | 19.8% |
| CCOc1ccc(NC(=O)CSc2nc(=O)n(CCN3CCOCC3)c3c2CCCC3)cc1 | -28.1% |
| COc1cccc(OC)c1C(=O)Nc1c(C(=O)N2CCN(c3ccccn3)CC2)oc2ccccc12 | -61.6% |
| FC(F)(F)c1cccc(CN2CCCCCC2)c1 | 2.33% |
| N#Cc1ccc(C(=O)OCCc2cc3ccccc3c(=O)o2)cc1 | -29% |
| Nc1c(C(=O)CSc2nnc(Nc3ccc(F)cc3)s2)c(=O)[nH]c(=O)n1C1CC1 | 0.202% |
| O=C(CCC1N=C2c3ccccc3N=C(SCC(=O)NCc3ccco3)N2C1=O)NCc1ccco1 (stereo not drawn) | 12.7% |
| CCC(C)/C(C)=N/NC(=O)CSc1nc2ccccc2[nH]1 (stereo not drawn) | 2.26% |
| COc1cc2ccccc2cc1C(=O)NCCCN1CCOCC1 | -5.9% |
| CC1c2ccccc2SC(CCCN(C)C)c2ccccc21.O=C(O)/C=C\C(=O)O (stereo not drawn) | -19.2% |
| CCOC(=O)C1CCCN(C2CCN(Cc3nc(-c4ccccc4)no3)CC2)C1 (stereo not drawn) | -56.5% |
| O=C(NC(=S)Nc1ccc(CN2CCOCC2)cc1)c1ccc(-c2cccc(Cl)c2)o1 | 7.11% |
| COCCCC1CCN(Cc2nc(Cc3ccccc3Cl)no2)CC1 | 5.07% |
| CCOC(=O)N1CCN(S(=O)(=O)c2ccc(C(=O)N(CCCN(C)C)c3nc4ccc(OC)cc4s3)cc2)CC1.Cl | -73.5% |
| CCc1noc(C)c1C(=O)Nc1cc(C(F)(F)F)ccc1-n1cncn1 | -21.3% |
| CCC(C)(CC(=O)Nc1nccs1)c1ccccc1 (stereo not drawn) | 7.66% |
| Cc1ccc2oc(C(=O)N(C)Cc3ccon3)c(C)c2c1 | 4.23% |
| NC(=O)NC(=O)CSc1nnc(-c2ccco2)n1Cc1ccccc1 | 5.78% |

| Structure (SMILES) | hERG current change (%, negative = inhibition) at 10uM |
| --- | --- |
| CC(=O)N1CC(C)Oc2ccc(S(=O)(=O)Nc3ccc(Cl)cn3)cc21 (stereo not drawn) | 3.04% |
| COc1ccc(CN(C)C(=O)C2CCN(C(=O)Nc3ccccc3)CC2)cc1OC | -1.53% |
| CCOC(=O)c1ccc2c(c1)nc(SC(C)C(=O)NCC1CCCO1)n2CC (stereo not drawn) | -18.9% |
| Cc1c(C(=O)N2CCN(c3ccccc3)CC2)sc2ncnc(N3CCC(C)CC3)c12 | -29.9% |
| Cc1ccc(C(=O)N2CCN(c3ccc(NC(=O)COc4ccccc4C)cc3)CC2)cc1 | -73.6% |
| CN1C(C(=O)NCc2ccccc2)CC2Cn3c(nc4ccccc43)C21 (stereo not drawn) | -0.69% |
| Cc1nn(Cc2nnc(SCC(=O)Nc3ccc(Cl)cc3)n2C)c(C)c1[N+](=O)[O-] | -22.9% |
| OCC1(Cc2ccccc2)CCCN(Cc2ccn[nH]2)C1 (stereo not drawn) | -11.8% |
| COc1ccc(CCNC(=O)c2cc3c(=O)n4ccccc4nc3n(Cc3ccco3)c2=N)cc1OC | -76.6% |
| CC(C)=CCOc1ccc2ccc(=O)oc2c1 | -12.9% |
| COc1ccc(CN2CCC(Cc3ccccc3)CC2)c(C)c1C | -23% |
| C[C@@H](CO)NC(=O)c1ccc2c3n(nc2c1)-c1ccc(Cl)cc1CO3 | -1.96% |
| CCCCCCn1c(CN2CCC(C)CC2)nc2c1c(=O)n(C)c(=O)n2C | -8.75% |
| COc1ccc(Nc2nc(N)nc(CN3CCc4ccccc4C3)n2)cc1 | -56.4% |
| CC(=O)N1CCc2c(sc(NC(=O)C3CCN(S(=O)(=O)c4cccs4)CC3)c2C(N)=O)C1 | -29.4% |
| CCn1cc(S(=O)(=O)Nc2cc(C)ccc2F)cn1 | 3.63% |
| COc1cccc(/C=N/NC(=O)CC(=O)NCCc2ccccc2)c1OC | 6.02% |
| CCOc1ccc(C(=O)CC(=O)C(=O)NCCc2ccc(OC)c(OC)c2)cc1 | -10% |
| COc1ccc(CNC(=O)CN2CCN(c3ccc(F)cc3)CC2)cc1 | -39.1% |
| O=C(c1ccc(F)cc1)C1CCN(C(=O)c2ccncc2)CC1 | -22.4% |
| O=C(NCC(=O)N1CCC2(CC1)NCCc1[nH]cnc12)c1cccc(Cl)c1 | 12.5% |
